Drawing on PubChem BioAssay AID1347383 (Zoeller Lab, School of Medicine, Boston University, 2020), this text covers outcome for 39 compounds.

Active and inactive are the calls of the source.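 Rule for the calls: active = cell survival after UV exposure 2 SD above solvent-only control wells at 10 µM, confirmed on one or two repeats; inactive = the rest.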

The assay is described as follows: protection of CHO cells from pyrene-fatty acid UV killing, primary screen, phospholipid biosynthesis inhibitor project, ZR-82 cells, Analyticon library, screen 2 (AID 1347383).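 Note: survival reflects blocked phospholipid synthesis cutting uptake of the phototoxic fatty acid; compound and fatty acid exposure 3 h then viability read next day.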 Conditions: ZR-82 CHO cells, CellTiter Blue, at 10 µM, peroxisome-deficient CHO-K1 variant, with DGAT-1, DGAT-2 and ACAT inhibitors. For orientation: The colour change of resazurin is a common sign of viable cells or microbes.
For the compound `CCCCCC(O)CC(O)CC(=O)O` (centres undefined), the result was inactive.
On to `CC/C=C/C=C/C1(C)OC(=O)C(C(C)=O)=C1O` (centres undefined), for which the compound was classed as inactive.
Consider `O=C1CC2OC(C(O)c3ccccc3)C(O1)C2O` (centres undefined), for which the compound was called inactive.
With `CC(=O)OC1C(=O)C2C3OCC4=C3[C@@](C)(CC[C@@H]4O)CC[C@]2(C)[C@H]1C(C)C` (some centres undefined), the compound was called inactive.
For `C=C1C[C@]23C[C@H]1CC[C@H]2[C@]1(C)CCC[C@@]2(COC(C)=O)C(=O)O[C@H]([C@H]21)[C@@H]3OC(C)=O`, the compound was classed as active.
On to `C=C(C(=O)O)C1CC(OC(=O)CC(C)CC)C2(C)CCCC(=C)C2C1` (centres undefined), for which the result was inactive.
`CCC1C(=O)O[C@]23C=C[C@@H]4C(C(=O)O)=CO[C@H](OC12)[C@@H]43` (some centres undefined): the outcome was inactive.
In the case of `COc1cc(O)c2c(c1)C(=O)c1cc(C)cc(O)c1C2=O`, the compound was called inactive.
For the compound `COc1cc(OC)c2c(c1Cl)O[C@]1(C2=O)C(O)=CC(=O)C[C@H]1C`, the result was inactive.
Turning to `O=C(CCCCc1ccc(O)cc1)CCc1ccc(O)cc1`, the call was inactive.
As for `C/C=C(/C)C(=O)Oc1c(OC)c(OC)cc2c1-c1c(cc(OC)c(OC)c1OC)C[C@](C)(O)[C@@H](C)C2`, the entry is “inactive”; as for `CCCCCCc1cc(O)c(C)c(OC(C)=O)c1O`, “inactive”.
`C[C@]12CC[C@@H]3c4ccc(O)cc4CC[C@H]3[C@@H]1CCC2=O`: the compound was classed as inactive.
Regarding `O=C1CC(c2ccc(O)c(O)c2)Oc2cc(O)cc(O)c21` (centres undefined), the compound was called inactive.
As for `COc1cc(OC)c2c(c1Cl)OC1(C(=O)C=C(O)C=C1C)C2=O` (centres undefined), the entry is “inactive”; as for `O=C1CC(c2ccc(O)cc2)Oc2ccccc21` (centres undefined), “inactive”.
`C[N+](C)(C)C(Cc1c[nH]c2ccccc12)C(=O)[O-]` (centres undefined): the compound was classed as inactive.
Turning to `C=C(C)[C@@H]1Cc2cc3c(cc2O1)OC[C@@]1(O)c2ccc(O)cc2O[C@@H]31`, the compound was classed as inactive.
`Oc1cc(O)cc(/C=C/c2ccc(O)c(O)c2)c1`: the call was inactive.
Consider `COC1C(OC(=O)/C=C/C=C/C=C/C=C/C(=O)O)CCC2(CO2)C1C1(C)OC1CC=C(C)C` (centres undefined), for which the compound was classed as inactive.
As for `O=C(OCc1ccccc1)c1ccccc1`, the result was inactive.
The value for `C/C=C(/C)C(=O)O[C@@H]1C[C@@H](OC(=O)CC(C)C)C2(C)C3C(=O)C=C(C)C2C3C1(C)C` (some centres undefined) was “inactive”; that for `CC(C)c1ccc2c(c1)C(=O)CC1C(C)(C(=O)O)CCCC21C` (centres undefined) was “inactive”; that for `CCC(C)C(=O)OC1CCC=C2C=CC(C)C(CCC(O)CC(O)CC(=O)OC)C21` (centres undefined) was “inactive”.
`COc1c2ccoc2c(OC)c2oc(=O)ccc12`: the compound was classed as inactive.
Turning to `CC1CCC2C(C(=O)O)=CC3C(O)C(C)(C)CC123` (centres undefined), the call was inactive.
Turning to `O=C(O)/C=C/c1ccccc1O`, the result was inactive.
The value for `Cc1ccc(C(C)C)c(O)c1` was “inactive”; that for `COc1cc(O[C@@H]2O[C@H](CO)[C@@H](O)[C@H](O)[C@H]2O)cc(OC)c1OC` was “inactive”; that for `CC(C)CC1NC(=O)C2CCCN2C1=O` (centres undefined) was “inactive”.
Take `COc1cc(CCc2ccc(OCC(O)C(C)(C)O)cc2)cc2c1OCO2` (centres undefined): the call was inactive.
For `C/C1=C\C[C@]2(C)C(=O)C(O)=C([C@H](C)CO)[C@H]2C/C=C(\C)[C@@H](O)CC/C(C)=C/CC1`, the compound was classed as inactive.
Turning to `CO[C@@H]1[C@H](O)CC[C@]2(CO2)[C@H]1[C@@]1(C)O[C@@H]1CC=C(C)C`, the call was inactive.
With `C[C@@H]1O[C@@H](Oc2c(-c3ccc(O)cc3)oc3cc(O)cc(O)c3c2=O)[C@H](O)[C@H](O)[C@H]1O`, the compound was called inactive.
The value for `C=CCc1ccc(OC(C)Cc2cc(OC)c(OC)c(OC)c2)c(OC)c1` (centres undefined) was “inactive”; that for `CC(=O)N[C@@H](C(=O)O[C@H]1CCC(C)(C)[C@@H]2CCC3=C(COC3=O)[C@@]12C)C(C)C` was “inactive”.
Take `CC12CCC3C1C(c1c(cc(O)c(C(=O)c4ccccc4)c1O)O2)C3(C)C` (centres undefined): the outcome was inactive.
Consider `COc1cc(O)c(C(=O)c2c(C)cc(O)cc2OC)c(O)c1`, for which the call was inactive.
As for `CC#CC#C/C=C1\C=CC2(OC=CC2OC(=O)C=C(C)C)O1` (centres undefined), the outcome was inactive.
